Inconclusive results are not listed. Activity calls are given as the source filed them. Unless noted, the call rests on the fitted dose curve; in most records, active means well fitted curve in the direction sought with a large enough effect in the repeat runs; inconclusive means weak or mixed curves; inactive means no such curve, though single readings can be large; an effect the other way counts as inactive or inconclusive.
Assays:
[1] = A CellTox Green Cytotoxicity Assay to monitor cytotoxicity in HepG2 cells - 8 hour (AID 1224890); further: nearly all actives have a fitted effect of over 45% in size
Procedure, shortened: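 Real-time, homogeneous cytotoxicity readout: dead-cell DNA staining by CellTox Green in HepG2 monolayers, fluorescence measured at timed intervals up to 40 h of continuous compound exposure.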

[2] = qHTS assay to identify small molecule antagonists of the estrogen receptor alpha (ER-alpha) signaling pathway using the BG1 cell line in the presence of 0.1 nM 17-beta-estradiol - cell viability counter screen (AID 1259241); further: nearly all actives have a fitted effect of over 40% in size
Procedure, shortened: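 Cytotoxicity counter-screen: live-cell protease activity measured by fluorescence (30 min reagent step) in the same wells. Cells were VM7Luc4E2 with endogenous ER-alpha and ERE-driven luciferase, treated 22 hr at 37C alongside 0.1 nM 17beta-estradiol final.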

[3] = qHTS assay to identify small molecule antagonists of the androgen receptor (AR) signaling pathway using the MDA cell line in the presence of 0.5 nM R1881 - cell viability counter screen (AID 1259242); further: nearly all actives have a fitted effect of over 45% in size
Procedure, shortened: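 Cytotoxicity toward MDA-kb2 cells is measured by CellTiter-Fluor live-cell protease fluorescence after 16 hr compound exposure at 37C in the presence of 0.5 nM R1881 stimulator.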

[4] = biological target: Estrogen receptor (Homo sapiens) (UniProt P03372); experiment: qHTS assay to identify small molecule antagonists of the estrogen receptor alpha (ER-alpha) signaling pathway using the BG1 cell line in the presence of 0.1 nM 17-beta-estradiol (AID 1259244); further: nearly all actives have a fitted effect of over 50% in size
Procedure, shortened: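 After 5 days in hormone-depleted medium (charcoal-stripped serum, no phenol red), VM7Luc4E2 cells were seeded, incubated 24 h, then co-treated with compound and 0.1 nM (final) estradiol for 22 h before luminescence detection.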

[5] = qHTS assay to identify small molecule phospholipidosis (PLD) inducers (AID 1259344; active means well fitted curve in the direction sought with a large enough effect; an effect the other way counts as inactive or inconclusive)
Procedure, shortened: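 Quantitative HTS in HepG2: compound plus LipidTOX Red dye for 24 h, paraformaldehyde fixation with Hoechst 33342, widefield high-content imaging; amiodarone as positive and DMSO as negative control.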

[6] = qHTS assay to identify small molecule HDAC inhibitors (AID 1259364); further: top concentration of the series differs between compounds; nearly all actives have a fitted effect of over 45% in size
Procedure, shortened: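 Homogeneous cell-based luminescent assay of endogenous class I/II HDAC activity; HCT-116 cells, 2 h compound exposure, 30 min HDAC-Glo development at RT.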

[7] = qHTS assay to identify small molecule HDAC inhibitors - cell viability counter screen (AID 1259365); further: series mostly up to about 92 µM; nearly all actives have a fitted effect of over 50% in size
Procedure, shortened: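 CellTiter-Glo luminescence (30 min, room temperature) reported viability after a 2 h compound exposure at 37 C. Cells: wild-type HCT-116, 1,500 per well, seeded the night before.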

[8] = qHTS assay to identify small molecule agonists of the sonic hedgehog signaling (Shh) pathway - cell viability counter screen (AID 1259366); further: nearly all actives have a fitted effect of over 50% in size
Procedure, shortened: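 Cytotoxicity counter screen: CellTiter-Fluor reagent added after 23 h compound exposure, then 1 h at 37C and fluorescence read. Cells were 3T3 Gli1-Luc, seeded 2,000 per well and dosed 4 h post-plating.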

[9] = qHTS assay to identify small molecule antagonists of the sonic hedgehog signaling (Shh) pathway - cell viability counter screen (AID 1259367); further: nearly all actives have a fitted effect of over 55% in size
Procedure, shortened: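 Seed 3T3 Gli1-Luc cells at 2,000 per well; incubate 4 hr; add compound in DMSO, then conditioned medium; incubate at 37C with 5% CO2; add CellTiter-Fluor after 23 hr; read fluorescence 1 hr later.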

[10] = qHTS assay to identify small molecule agonists of the sonic hedgehog signaling (Shh) pathway (AID 1259368; calls by dose curve;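 further: NIH/3T3-derived 3T3Gli1-Luc cells carrying a stable Gli1-driven firefly luciferase reporter; series mostly up to about 92 µM; nearly all actives have a fitted effect of over 15% in size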)
Procedure, shortened: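 Steps: seed 3T3 Gli1-Luc cells, incubate 4 hr at 37 C, pin-transfer compounds in DMSO alongside a positive control, incubate 24 hr, add luciferase detection reagent, wait 30 min at room temperature, read luminescence.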

[11] = biological target: Estrogen receptor beta (Homo sapiens) (UniProt Q92731); experiment: qHTS assay to identify small molecule agonists of the estrogen receptor beta (ER-beta) signaling pathway (AID 1259377; active means well fitted activation curve with a large enough effect in the signal ratio in the repeat runs, not every such curve was filed as active; the % refers to the signal ratio)
Procedure, shortened: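 Ratiometric beta-lactamase FRET read-out came after 2 h substrate loading at room temperature. It followed 16 h compound treatment at 37C of GripTite HEK293T cells carrying a UAS-bla reporter, plated in 2% charcoal-stripped FBS medium.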

[12] = biological target: Estrogen receptor beta (Homo sapiens) (UniProt Q92731); experiment: qHTS assay to identify small molecule antagonists of the estrogen receptor beta (ER-beta) signaling pathway (AID 1259378; active means well fitted inhibition curve with a large enough effect in the signal ratio in the repeat runs, not every such curve was filed as active; the % refers to the signal ratio)
Procedure, shortened: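 ER-beta-UAS-bla HEK293T cells in 2% charcoal-stripped FBS medium treated with compound plus 1nM final 17-beta-estradiol for 16 hr at 37C. Beta-lactamase reporter read by FRET substrate fluorescence after 2 hours at room temperature.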

[13] = qHTS assay to identify small molecule agonists of the androgen receptor (AR) signaling pathway in the presence of an antagonist - cell viability counter screen (AID 1259379);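 further: MDA-kb2 human breast cancer cells carrying an MMTV luciferase reporter; series mostly up to about 92 µM; nearly all actives have a fitted effect of over 25% in size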
Procedure, shortened: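 Fluorescence from CellTiter-Fluor, added after 15 hr and read 1 hr later, gave cell viability. Cells were MDA-kb2 exposed to compounds (15 concentrations) in the presence of 3.0uM nilutamide at 37C, 0% CO2.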

[14] = qHTS assay to identify small molecule agonists of the estrogen receptor beta (ER-beta) signaling pathway - cell viability counter screen (AID 1259380); further: nearly all actives have a fitted effect of over 30% in size
Procedure, shortened: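 Same-well viability counter screen. Cells: ER-beta-UAS-bla HEK293T, plated 6 hr before compound, in 2% charcoal-stripped FBS. Compound exposure 16 hr, 37C; viability by CellTiter-Glo luminescence after 30 min at room temperature.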

[15] = qHTS assay to identify small molecule antagonists of the estrogen receptor beta (ER-beta) signaling pathway - cell viability counter screen (AID 1259382); further: series mostly up to about 92 µM; nearly all actives have a fitted effect of over 55% in size
Procedure, shortened: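 Following a 6 hr plating period, HEK293T cells carrying a UAS-driven beta-lactamase reporter under ER-beta control received compounds and 1nM E2 (final). After 16 hr at 37C and 2 hr substrate loading, CellTiter-Glo luminescence indicated viability.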

[16] = biological target: Estrogen receptor (Homo sapiens) (UniProt P03372); experiment: qHTS assay to identify small molecule agonists of the estrogen receptor alpha (ER-alpha) signaling pathway in the presence of an antagonist (AID 1259383; calls by dose curve; further: top concentration of the series differs between compounds; nearly all actives have a fitted effect of over 15% in size)
Procedure, shortened: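 Cells are hormone-deprived for 5 days (charcoal-stripped FBS, no phenol red), plated for 24hr, spiked with 10.0nM ICI-182,780, then dosed at 15 concentrations. After 22hr at 37C, ONE-Glo luminescence reports ERE-luciferase activity.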

[17] = qHTS assay to identify small molecule agonists or antagonists of the thyroid stimulating hormone receptor (TSHR) signaling pathway - wild type cell line counter screen (AID 1259384; calls by dose curve)
Procedure, shortened: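 Wild-type Hek293 cells, 800/well, 18 h at 37C, then compound with Ro20-1724 for 30 min RT. cAMP by HTRF (cAMP-d2/anti-cAMP cryptate), 1 h RT, fluorescence read. 15 concentrations, triplicates.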

[18] = qHTS assay to identify small molecule antagonists of the sonic hedgehog signaling (Shh) pathway (AID 1259369; calls by dose curve; further: nearly all actives have a fitted effect of over 45% in size)
Procedure, shortened: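 Inhibition of Shh signalling is measured as reduced Gli1-response-element firefly luciferase output in an NIH/3T3-derived stable reporter clone stimulated with conditioned medium for 24hr.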

[19] = biological target: Androgen receptor (Homo sapiens) (UniProt P10275); experiment: qHTS assay to identify small molecule antagonists of the androgen receptor (AR) signaling pathway using the MDA cell line in the presence of 0.5 nM R1881 (AID 1259243); further: nearly all actives have a fitted effect of over 50% in size
Procedure, shortened: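 Steps: seed MDA-kb2 cells, incubate 5 hr at 37C; pin-transfer compounds in DMSO; add R1881 to 0.5 nM final; incubate 16 hr; add ONE-Glo, wait 30 min at room temperature; read luminescence.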

[20] = biological target: Androgen receptor (Homo sapiens) (UniProt P10275); experiment: qHTS assay to identify small molecule agonists of the androgen receptor (AR) signaling pathway in the presence of an antagonist (AID 1259381; calls by dose curve; further: nearly all actives have a fitted effect of over 15% in size)
Procedure, shortened: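 Cells are MDA-kb2 (human breast carcinoma, MMTV-luc, AR/GR responsive). Nilutamide is present at 3.0uM final throughout; compounds are added at 15 concentrations and incubated 16hr at 37C before ONE-Glo luminescence detection.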
On the % scale 0 is the no-effect control and ±100 the full control effect.

Sequence of Estrogen receptor beta (Homo sapiens) (Q92731 whole entry, looked up): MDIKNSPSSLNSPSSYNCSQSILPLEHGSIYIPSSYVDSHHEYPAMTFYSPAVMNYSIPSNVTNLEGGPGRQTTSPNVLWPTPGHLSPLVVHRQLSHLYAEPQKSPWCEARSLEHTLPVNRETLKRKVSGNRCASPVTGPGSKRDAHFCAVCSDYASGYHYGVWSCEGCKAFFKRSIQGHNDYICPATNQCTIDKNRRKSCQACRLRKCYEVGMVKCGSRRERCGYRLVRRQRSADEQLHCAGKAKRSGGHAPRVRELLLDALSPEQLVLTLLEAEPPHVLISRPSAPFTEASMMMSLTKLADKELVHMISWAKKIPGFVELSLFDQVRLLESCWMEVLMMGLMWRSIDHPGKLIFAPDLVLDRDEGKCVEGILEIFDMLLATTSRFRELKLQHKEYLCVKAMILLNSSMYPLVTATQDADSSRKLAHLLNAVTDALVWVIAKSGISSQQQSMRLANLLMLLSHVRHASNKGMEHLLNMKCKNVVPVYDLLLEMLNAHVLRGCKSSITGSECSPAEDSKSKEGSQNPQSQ
Sequence of Estrogen receptor (Homo sapiens) (P03372 whole entry, looked up): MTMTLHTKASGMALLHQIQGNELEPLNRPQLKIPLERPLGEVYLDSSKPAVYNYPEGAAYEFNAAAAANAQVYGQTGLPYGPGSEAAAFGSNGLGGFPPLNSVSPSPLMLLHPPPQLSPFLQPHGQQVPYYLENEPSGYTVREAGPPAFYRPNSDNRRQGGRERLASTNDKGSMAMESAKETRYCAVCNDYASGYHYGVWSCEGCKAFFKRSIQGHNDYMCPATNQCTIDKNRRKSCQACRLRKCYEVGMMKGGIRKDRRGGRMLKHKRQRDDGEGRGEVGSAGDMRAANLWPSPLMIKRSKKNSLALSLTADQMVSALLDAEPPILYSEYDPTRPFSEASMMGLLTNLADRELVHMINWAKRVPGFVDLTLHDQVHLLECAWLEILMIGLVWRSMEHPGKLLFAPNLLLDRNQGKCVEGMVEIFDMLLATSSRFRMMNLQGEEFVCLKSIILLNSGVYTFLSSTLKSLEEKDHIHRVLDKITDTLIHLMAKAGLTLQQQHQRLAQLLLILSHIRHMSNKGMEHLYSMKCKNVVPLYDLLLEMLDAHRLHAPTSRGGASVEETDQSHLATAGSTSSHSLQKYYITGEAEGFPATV
Sequence of Androgen receptor (Homo sapiens) (P10275 whole entry, looked up): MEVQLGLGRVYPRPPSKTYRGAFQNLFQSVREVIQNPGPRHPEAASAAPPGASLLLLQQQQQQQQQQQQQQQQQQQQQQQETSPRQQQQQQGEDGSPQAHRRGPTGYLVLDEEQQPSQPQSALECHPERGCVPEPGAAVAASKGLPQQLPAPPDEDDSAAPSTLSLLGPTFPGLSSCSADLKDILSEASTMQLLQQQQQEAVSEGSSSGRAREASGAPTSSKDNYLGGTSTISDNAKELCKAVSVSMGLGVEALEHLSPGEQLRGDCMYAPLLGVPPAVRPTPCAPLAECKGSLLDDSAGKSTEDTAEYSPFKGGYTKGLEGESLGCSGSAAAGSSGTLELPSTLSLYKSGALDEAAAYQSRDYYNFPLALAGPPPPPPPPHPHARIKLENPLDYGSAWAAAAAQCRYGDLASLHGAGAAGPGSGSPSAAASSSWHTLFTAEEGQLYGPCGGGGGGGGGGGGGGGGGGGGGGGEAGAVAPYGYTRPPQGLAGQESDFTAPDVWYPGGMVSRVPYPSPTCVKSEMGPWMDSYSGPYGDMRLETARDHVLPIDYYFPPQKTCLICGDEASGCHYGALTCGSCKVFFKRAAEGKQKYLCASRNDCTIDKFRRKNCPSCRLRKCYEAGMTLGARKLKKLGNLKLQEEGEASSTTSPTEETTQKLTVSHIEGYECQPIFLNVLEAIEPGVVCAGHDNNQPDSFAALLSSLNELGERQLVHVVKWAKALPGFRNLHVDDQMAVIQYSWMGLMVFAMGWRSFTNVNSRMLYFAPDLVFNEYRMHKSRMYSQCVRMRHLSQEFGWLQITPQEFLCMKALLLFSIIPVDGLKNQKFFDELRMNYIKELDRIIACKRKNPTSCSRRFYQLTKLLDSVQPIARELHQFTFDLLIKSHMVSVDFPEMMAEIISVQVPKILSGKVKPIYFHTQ

CCN1CCC[C@H]1CNC(=O)c1c(O)c(Cl)cc(Cl)c1OC
inactive: Potency [1] | outcome [2] | Potency [3] | outcome [4] | Potency [5] | Potency [6] | outcome [7] | Potency [8] | Potency [9] | outcome [10] | outcome [11] | outcome [12] | Potency [13] | Potency [14] | Potency [15] | Potency [16] | outcome [17]

CC(=O)Nc1c(I)cc(I)c(C(=O)O)c1I
inactive: Potency [1] | outcome [2] | Potency [3] | outcome [4] | Potency [5] | Potency [6] | outcome [7] | Potency [8] | Potency [9] | outcome [10] | Potency [18] | Potency [13] | Potency [14] | Potency [15] | Potency [16]

c1cnc(N2CCN(Cc3ccc4c(c3)OCO4)CC2)nc1
inactive: Potency [1] | outcome [2] | Potency [3] | outcome [4] | Potency [5] | Potency [6] | outcome [7] | Potency [8] | Potency [9] | outcome [10] | Potency [18] | outcome [11] | outcome [12] | Potency [13] | Potency [14] | Potency [15] | Potency [16] | outcome [17]

O=c1cc(CO)occ1O
inactive: Potency [1] | outcome [2] | Potency [3] | outcome [4] | Potency [5] | Potency [6] | outcome [7] | Potency [8] | Potency [9] | outcome [10] | Potency [18] | outcome [11] | Potency [13] | Potency [14] | Potency [15] | Potency [16] | outcome [17]

N=C(N)c1ccc(OCCCOc2ccc(C(=N)N)cc2)cc1
inactive: Potency [1] | outcome [2] | Potency [3] | outcome [4] | PLD induction [5] -2.77% [at 0.306 µM] | Potency [6] | outcome [7] | Potency [8] | Potency [9] | outcome [10] | Potency [18] | outcome [11] | outcome [12] | Potency [13] | Potency [14] | Potency [15] | Potency [16] | outcome [17]

N=c1nc(N2CCCCC2)cc(N)n1O
inactive: Potency [1] | outcome [2] | Potency [3] | outcome [4] | Potency [5] | Potency [6] | outcome [7] | Potency [8] | Potency [9] | outcome [10] | Potency [18] | outcome [11] | outcome [12] | Potency [13] | Potency [14] | Potency [16] | outcome [17]

CC(=O)CC(C)C
inactive: Potency [1] | outcome [2] | Potency [3] | Potency [19] | Potency [6] | outcome [7] | Potency [8] | Potency [9] | outcome [10] | Potency [18] | outcome [11] | outcome [12] | Potency [13] | Potency [14] | Potency [20] | Potency [15] | outcome [17]

Source: PubChem BioAssay (Tox21)
